Source: PubChem (National Center for Advancing Translational Sciences (NCATS))
A selection: hits, their analogues and other compounds. The true share with any hit is near 5.4%.
Marburg entry inh – blocks Marburg virus binding to or entry into cells; Marburg virus pseudotyped entry inhibition, cell reporter; Potency, µM (doses to about 37.8 µM), for inactives: at the highest dose activity change, negative = inhibition, most hits filed as inhibitors; 1.8% of 300,000 active; calls by dose curve; tested in HEK293 cells
FMDV antiviral – foot and mouth disease virus antiviral activity. FMDV antiviral cell-based qHTS. Potency, µM (top dose mostly 57.9 µM), for inactives: top-dose activity change, negative = inhibition, most hits filed as inhibitors. AID 1159524. 1.2% of 410,000 active; calls by dose curve; tested in HEK293T cells; further: read-out not given here; nearly all actives have a fitted effect of over 45% in size
Sm TGR inh – inhibitors of Schistosoma mansoni thioredoxin glutathione reductase | Q962Y6 | purified TGR, DTNB reduction, TNB absorbance 405 nm | Potency, µM (titrated, usually from 114 µM), inactives show at the highest dose activity change, negative = inhibition, actives largely listed as inhibitors | 3% of 360,000 active | AID 485364; active means well fitted inhibition curve with a large enough effect; inconclusive means small, poorly fitted or top-dose-only effect; inactive means no such curve, though single readings can be large or run the other way; further: nearly all actives have a fitted effect of over 60% in size
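Kinetic colorimetric format: TGR-catalysed, NADPH-driven DTNB reduction monitored via TNB absorbance. Enzyme dispensed at 20 nM; compound exposure 15 min at room temperature before reaction start.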
VACV mCherry inh – inhibitors of vaccinia virus infection (mCherry reporter signal); Vaccinia virus mCherry reporter infection, fluorescence; Potency, µM (titrated, usually from 36.5 µM), inactives show at the top dose activity change, negative = inhibition, hits mostly inhibitors; 0.63% of 310,000 active; AID 720579; calls by dose curve; tested in A549 cells; further: nearly all actives have a fitted effect of over 35% in size
VACV Venus inh – vaccinia inhibition (Venus reporter); Vaccinia virus Venus reporter expression, fluorescence; Potency, µM (titrated, usually from 36.5 µM), for the others: at the top dose activity change, negative = inhibition, usual class: inhibitors; 0.46% of 330,000 active; calls by dose curve; tested in A549 cells; further: nearly all actives have a fitted effect of over 30% in size
Lassa entry inh – Lassa virus entry inhibition; Lassa virus pseudotype entry inhibition, cell reporter; Potency, µM (highest dose often 37.9 µM), for inactives: at the top dose activity change, negative = inhibition, most hits filed as inhibitors; 1.2% of 300,000 active; AID 540256; calls by dose curve; tested in HEK293 cells; further: nearly all actives have a fitted effect of over 50% in size
Starred values were filed as active, the others as inactive; ! = a repeat was not active; [ ] = remark or other dose. On the % scale 0 is the no-effect control and ±100 the full control effect; potency means the concentration at half of the fitted maximal effect.

Results for O=C(CN1CCN(c2ccc(F)cc2)CC1)c1ccc2c(c1)OCO2 ?
Marburg entry inh: -1.3%; FMDV antiviral: 27.6%; Sm TGR inh: 44.7µM*; VACV mCherry inh: -9.3%; VACV Venus inh: 0.0%; Lassa entry inh: -9.1%

What do the screens show for `O=c1c(Br)ccc(Br)cc1Br`?
Marburg entry inh: 4.47µM*; FMDV antiviral: 20µM*; VACV mCherry inh: inconclusive; VACV Venus inh: inconclusive; Lassa entry inh: inconclusive

What do the screens show for `COC(=O)C1=NN(N=O)C2(CC(=O)N(c3cc(C)cc(C)c3)C2=O)C1` (configuration not stated)?
Marburg entry inh: 4.7%; FMDV antiviral: 0.4%; Sm TGR inh: 25.1µM*; Lassa entry inh: 2.8%

What do the screens show for `O=C(Nc1ccccc1)N(Cc1cccs1)c1ccc(F)cc1`?
Marburg entry inh: inconclusive; FMDV antiviral: -14.1%; Sm TGR inh: 1.3%; VACV mCherry inh: -6.9%; VACV Venus inh: -0.2%; Lassa entry inh: -10.2%[46.1 µM]

What do the screens show for `CCc1ccc(C2c3c(-c4cc(C)ccc4O)n[nH]c3C(=O)N2CCO)cc1` (configuration not stated)?
Marburg entry inh: inconclusive; FMDV antiviral: -25.5%; Sm TGR inh: 6.6%; VACV mCherry inh: 1.3%; VACV Venus inh: -5.3%; Lassa entry inh: inconclusive

Results for CC1(C)CC2CC(C)(CN2S(=O)(=O)c2cccc(C(N)=O)c2)C1 (configuration not stated) ?
FMDV antiviral: 0.1%; Sm TGR inh: 4.3%

Results for CCCCCc1c(-c2ccc(OC)cc2)ncn1CCc1ccccc1OC ?
FMDV antiviral: 22.4µM*; VACV mCherry inh: inconclusive; VACV Venus inh: inconclusive

How did COc1cc(N=Nc2cccc(S(N)(=O)=O)c2)c2ccccc2c1N do in these assays?
Marburg entry inh: 9.3%[46.1 µM]; FMDV antiviral: inconclusive; Sm TGR inh: 56.2µM*; VACV mCherry inh: inconclusive; VACV Venus inh: 54.0%; Lassa entry inh: -3.9%[46.1 µM]

How did CC(=O)NC(c1ccc(C)cc1)c1cc([N+](=O)[O-])c2cccnc2c1O (configuration not stated) do in these assays?
Marburg entry inh: inconclusive; FMDV antiviral: 0.0%; Sm TGR inh: 4.4%; VACV mCherry inh: 12.6µM*; VACV Venus inh: inconclusive; Lassa entry inh: inconclusive

What do the screens show for `O=c1c2[nH]c3ccccc3c2nc(SCc2cccc(F)c2)n1-c1ccccc1`?
FMDV antiviral: -23.5%; Sm TGR inh: 11.8%; VACV mCherry inh: -28.5%; VACV Venus inh: -22.0%; Lassa entry inh: inconclusive

How did O=[N+]([O-])c1ccc(-c2ccc(S(=O)(=O)NCCN3CCCC3)cc2)cc1 do in these assays?
Marburg entry inh: 18.3µM*; FMDV antiviral: -24.1%; Sm TGR inh: -8.1%; VACV mCherry inh: -46.9%; VACV Venus inh: -19.4%; Lassa entry inh: inconclusive

Results for CCOc1ccc(CCNC(=O)c2cn(CC)c3ccc(S(=O)(=O)N4CCc5ccccc5C4)cc3c2=O)cc1OCC ?
Marburg entry inh: 15.2%[46.1 µM]; FMDV antiviral: -16.3%; Sm TGR inh: 2.0%; VACV mCherry inh: -17.0%; VACV Venus inh: -23.6%; Lassa entry inh: -10.8%[46.1 µM]

How did Cc1ccc(-c2nc3nc(C)cc(N4CCN(c5cccc(C)c5C)CC4)n3n2)cc1 do in these assays?
Marburg entry inh: -24.3%[46.1 µM]; FMDV antiviral: 13.6%; Sm TGR inh: 56.2µM*; VACV mCherry inh: -10.4%; VACV Venus inh: 12.9%; Lassa entry inh: 11.3%[46.1 µM]

Results for COC1=CC(=O)C=C(OC)C1=O ?
FMDV antiviral: 28.2µM*!; VACV mCherry inh: -1.8%; VACV Venus inh: -13.9%

What do the screens show for `CC(C)c1ccc(CC(=O)N2CCC2(C)C(=O)Nc2cccc(C#N)c2)cc1` (configuration not stated)?
FMDV antiviral: -29.4%; VACV mCherry inh: inactive; VACV Venus inh: -17.2%
